The entries come from a sample that favours hits as a whole.
Dicer processing: inhibitors of Dicer pre-microRNA processing, primary screen, biochemical, cat-ELCCA, chemiluminescence | cat-ELCCA pre-miR-21 Dicer processing; stronger effect = higher value | z-score at 25 µM | hit rate 6% among 47,000; in the data active = z-score above about 3, passing the limit was not always enough;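 also: plate controls were vehicle for no effect and no enzyme for full effect; higher signal means more uncleaved substrate so more Dicer inhibition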
* marks the source's active call; other numbers are inactive results; ! = not confirmed by another sample.

SMILES	Dicer processing
CNS(=O)(=O)c1ccc(C)c(-c2nnc3c4ccccc4c(C)nn23)c1	4.5*
CCn1c(/C=C/c2c[nH]c3ccccc23)nc2ccccc2c1=O	3*
COc1cccc(Nc2nc3ccccc3s2)c1	0.59
COc1ccc(NC(=S)NCCCC2C=NNC2=O)cc1 (centres undefined)	0.41
COCCNc1cc(C)nc2ccc(C)cc12	-1.1
CCOC(=O)c1ccc(-n2c(=S)[nH]c3ccccc32)cc1	0.48
CCOC(=O)NC(=O)/C(C#N)=C/Nc1sc(C)c(C)c1C(=O)OCC	-3.8
Cc1nn(C(=O)c2ccc([N+](=O)[O-])cc2)c(C)c1Cc1csc2ccc(Cl)cc12	0.62
Cc1c(C(=O)c2ccc(Cl)cc2)oc2c(Cl)cc(Cl)cc12	0.37
O=C1/C(=C/c2ccc(C(F)(F)F)cc2)CCCc2ccccc21	-0.31
OCCSc1nc2ccccc2n1Cc1ccccc1	-0.6
Nc1cc(=O)[nH]c2nnc(SCc3ccccc3Cl)n12	2.5
O=C(C1=NNCC1c1ccccc1)c1ccc2c(ccc3ccccc32)c1 (centres undefined)	1.6
Cc1nc(C#N)c(N2CCCCC2)o1	0.14
CCCn1c(NCc2nc3ccccc3n2C)nc2ccccc21	0.58
CCc1ccc2c(c1)sc1ncc(-c3ccccc3)c(=O)n12	-1.1
CCOC(=O)C1=C(C)Nc2nnnn2C1c1ccc(OC)cc1OC (centres undefined)	0.19
Cn1c(=O)c2c(nc(SCc3cc4c(cc3Cl)OCO4)n2C)n(C)c1=O	0.59
O=S(=O)(c1ccc(F)cc1)N(Cc1ccc2c(c1)OCO2)c1ccc(F)cc1	-0.99
Cc1ccc(Nc2nc(-c3c(C)nc4ccccn34)cs2)cc1	3
C=CCN(C#N)c1nc(NC(C)C)nc(NC(C)C)n1	6.5*
COc1ccc(-c2cc(C)nc3ncnn23)cc1	0.07
O=c1c(F)cn(CC2CC(c3ccccc3)=NO2)c(=O)n1CC1CC(c2ccccc2)=NO1 (centres undefined)	0.83
COc1cccc(-n2c(/C=C/c3cn(C)c4ccccc34)nc3ccccc3c2=O)c1	6.8
COC(=O)c1c(NC(=O)CCCC(=O)O)sc2c1CCC2	4.3*
SMILES	Dicer processing
O=C(Nc1ccncc1)C1c2ccccc2Oc2ccccc21	-1.1
COc1ccc(S(=O)(=O)NCCSc2nnnn2-c2ccccc2)cc1OC	1.8
c1ccc(-c2cc3ccccc3nn2)cc1	-1.5
COc1ccc(C2=Nn3c(COc4cc(C)ccc4Cl)nnc3SC2)cc1	-1.7
CC1=C(C(=O)OCCOc2ccccc2)C(c2coc3ccccc3c2=O)C2=C(CC(C)(C)CC2=O)N1 (centres undefined)	3.4*
CCCCC(=O)N(c1ccc2oc(=O)sc2c1)S(=O)(=O)c1ccc(C(=O)O)cc1	-1.1
OCCCNCC(O)CN1c2ccccc2Sc2ccccc21 (centres undefined)	2.3
CN(C)S(=O)(=O)n1nc(/C=C/c2ccccc2Cl)nc1-c1ccccc1O	8.1*
CC1=C(C(=O)OCc2ccccc2)C(c2cccc(F)c2)C2=C(CCCC2=O)N1 (centres undefined)	-0.47
CCOC(=O)CC(=O)CSc1nc(N)c2c3c(sc2n1)CCC3	-0.06
O=C(O)C1C2C=CC3(CN(Cc4ccccc4)C(=O)C13)O2 (centres undefined)	3.2*
Clc1cccc(CNCc2ccc3c(c2)OCO3)c1	-0.32
Cc1nc2ccccc2c2c1C(=O)N(c1ccccc1C(=O)OCC(=O)C(C)(C)C)C2=O	4.7*
CCSc1ccsc1C1C(C#N)=C(N)N(c2cccnc2)C2=C1C(=O)CC(c1ccccc1)C2 (centres undefined)	0.14
O=C(c1ccco1)N1CCN(Cc2ccc3c(c2)OCO3)CC1	6.2*
Cc1cccc(C)c1NC(=O)C(C)N (centres undefined)	0.84
O=S(=O)(CCSc1ccc(Cl)cc1)CCSc1ccc(Cl)cc1	0.01
COc1ccccc1OCCN1C(=O)C(O)(c2c(C)[nH]c3ccccc23)c2ccccc21 (centres undefined)	-0.38
COc1ccc(C2CC(=O)C3=C(C2)Nc2ccccc2NC3c2ccc(O)cc2)cc1OC (centres undefined)	-0.66
Nc1ccc2nc(-c3ccc(Cl)cc3)[nH]c2c1	2
O=C(O)COCC(=O)Nc1ccc(N2CCOCC2)nc1N1CCOCC1	-0.99
NC(=O)C1c2ccccc2Oc2ccccc21	-0.49
Cc1cc(C)n2nc(C(=O)N3CCOCC3)nc2n1	4.4*
O=C(Nc1ccc(CSc2ccc(Cl)cc2)o1)Nc1ccccc1F	-2.5
Cc1cc(N)n2ncc(-c3ccccc3)c2n1	0.44
SMILES	Dicer processing
O=C(O)CC(NC(=O)c1ccccc1)C(=O)O (centres undefined)	0.11
O=C(Nc1ccc2c(c1)OCO2)c1cnn2c1NC(c1ccco1)CC2C(F)(F)F (centres undefined)	5*
Cc1cccc(-c2nc(NCc3cccnc3)c3ccccc3n2)c1	-0.19
Cc1cc(C)c(S(=O)(=O)Nc2cccc(-c3cn4ccccc4n3)c2)c(C)c1	3.7*
COc1ccccc1-c1nnc(SC)n1-c1ccccc1	0.2
O=C(NNc1ncccc1C(F)(F)F)c1ccc(Cl)c(Cl)c1	1.7
C[C@@H]1CCN(C(=O)C(CCCN=C(N)N)NS(=O)(=O)c2cccc3c2NC[C@H](C)C3)C(C(=O)O)C1 (some centres undefined)	-1.8
CCOC(=O)N1CCN(S(=O)(=O)c2c(C)cc(C)cc2C)CC1	1.2
CN1CCN(c2ncnc3oc(-c4ccccc4)c(-c4ccccc4)c23)CC1	1.7
CC12CN3CC(C)(CN(C1)C3c1c(O)ccc3ccccc13)C2 (centres undefined)	0.38
O=C(Nc1ccc(OC(F)(F)F)cc1)Nc1ccc(C2=NCCO2)cc1	8.6
COc1cccc(C(=O)CC2(O)C(=O)N(CCc3ccccc3)c3ccc(Br)cc32)c1 (centres undefined)	5.8
CCn1c(SCCOc2ccc(OC)cc2)nc2ccccc21	-1.9
CC1=CC(C)(C)N(S(=O)(=O)c2ccc(Cl)cc2)c2ccccc21	-0.19
O=[N+]([O-])c1cc(C2SCCS2)ccc1SC1CCCCC1	0.38
O=C(NNC(=O)c1ccccc1)NC(=O)c1ccccc1Cl	-1.4
N#CCCn1nc(-c2ccccc2)cc1NS(=O)(=O)c1ccc(Cl)c(Cl)c1	-0.37
CCOC(=O)C(NC(=O)CC)(Nc1ccccc1C)C(F)(F)F (centres undefined)	-1.8
CC1=C(C(=O)OCC2CCCO2)C(c2ccccc2C)C2=C(CC(C)(C)CC2=O)N1 (centres undefined)	-0.02
COc1cc(C(=O)NNS(=O)(=O)c2ccccc2C)c(-n2c(C)ccc2C)cc1OC	-0.67
CCCCC(CC)C(=O)Nc1nc2ccc(S(C)(=O)=O)cc2s1 (centres undefined)	4.8*
Cc1nc(N2CCN(c3cccc(Cl)c3)CC2)nc2c1C(=O)CCC2	-1.3
O=c1[nH]c2c(F)cccc2c(O)c1-c1ccccc1	-0.48
O=C(Nc1ccc2oc(-c3ccc(F)cc3)nc2c1)c1ccc([N+](=O)[O-])o1	3*
CCOC(=O)C(=NNc1cccc([N+](=O)[O-])c1)C(=O)OCC	-0.04
SMILES	Dicer processing
O=C(NCc1cccs1)c1cnn2c1NC(c1ccc(Br)cc1)CC2C(F)(F)F (centres undefined)	5.7*
COc1ccc(NC(=O)Nc2cccc(NC(=O)Nc3ccc(OC)cc3)c2F)cc1	-0.32
FC(F)(F)c1ccc(-c2n[nH]c(=S)o2)cc1	0.29
CN(C)CCN1C(=O)C(O)=C(C(=O)c2cccs2)C1c1ccncc1 (centres undefined)	4.1*
C=C(C)Cn1c(C2CC(=O)N(c3ccc(OCC)cc3)C2)nc2ccccc21 (centres undefined)	2.2
COc1ccc(OC)c(C2C3=C(CC(C)(C)CC3=O)Nc3ccc4ccccc4c32)c1 (centres undefined)	-0.24

Source: PubChem
